Assay outcomes as filed in PubChem BioAssay.
USP1 inh = USP1/UAF1 (human) deubiquitinase inhibition; 0.23% of 390,000 active; recombinant USP1/UAF1, Ub-Rhodamine cleavage fluorescence; Potency, µM (titrated, usually from 57.1 µM), for the others: at the highest dose activity change, negative = inhibition, most hits filed as inhibitors; further: potency means the concentration at half of the fitted maximal effect; nearly all actives have a fitted effect of over 60% in size
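USP1/UAF1 complex at 1 nM was preincubated with compound for 15 min at room temperature, then Ub-Rho substrate (150nM final) was added. Fluorescence (480/540 nm) was read kinetically, 6 reads every 60 seconds.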
PI4K2A block = PI4K2A (human) kinase inhibition. purified PI4K2A, ADP-Glo luminescence, 1 h; hits give low values. AID 1346378. activity change, negative = inhibition, % at 76.9 µM. 0.13% of 420,000 active; in the data active means activity change below about -50%; inconclusive means mostly about -30% to -49%;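 further: -100% = wells without enzyme as full effect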
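Compounds are screened against recombinant PI4K2A using PI as substrate and ATP, the latter dispensed at 300 microM. Reactions run one hour at ambient temperature before ADP-Glo detection; full inhibition defined by wells lacking enzyme.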
GLS inhibitor = glutaminase GLS (human) inhibition. GLS enzymatic activity, qHTS titration. 0.21% of 410,000 active. AID 624170. O94925. Potency, µM (doses to about 45.5 µM), for the others: top-dose activity change, negative = inhibition, usual class: inhibitors; further: potency means the concentration at half of the fitted maximal effect
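Human kidney-isoform GLS in 45 mM KH2PO4 pH 8.2, 0.02% Tween-20, with compound, started with 1mM L-Glutamine (added stock). Glutamate oxidase/HRP/Amplex red coupled fluorescence read at start and after 30 min at RT.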
Tb PGK inh = T. brucei PGK inhibition | PGK/GAPDH coupled, Kinase-Glo luminescence, 60 min | 0.043% of 380,000 active | Potency, µM (titrated, usually from 57.5 µM), for the others: at the highest dose activity change, negative = inhibition, actives largely listed as inhibitors | AID 602233; further: potency means the concentration at half of the fitted maximal effect; nearly all actives have a fitted effect of over 60% in size
Target sequence (P07378 whole entry, looked up): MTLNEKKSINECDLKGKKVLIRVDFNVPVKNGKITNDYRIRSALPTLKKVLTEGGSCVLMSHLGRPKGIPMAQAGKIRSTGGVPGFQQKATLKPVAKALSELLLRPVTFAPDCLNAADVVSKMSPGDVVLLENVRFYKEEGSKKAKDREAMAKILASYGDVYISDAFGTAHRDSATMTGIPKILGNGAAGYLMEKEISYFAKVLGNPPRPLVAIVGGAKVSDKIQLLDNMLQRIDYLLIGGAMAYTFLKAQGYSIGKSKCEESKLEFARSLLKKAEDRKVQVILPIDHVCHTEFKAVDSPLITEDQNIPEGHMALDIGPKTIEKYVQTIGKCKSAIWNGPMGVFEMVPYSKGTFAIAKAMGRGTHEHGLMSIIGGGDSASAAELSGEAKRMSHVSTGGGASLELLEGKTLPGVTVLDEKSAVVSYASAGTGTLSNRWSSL
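Luminescent ATP detection (Kinase-Glo Plus) follows a 60-minute room-temperature incubation, with wells lacking PGK as controls. Buffer: 100 mM TEA (pH 7.6), 5 mM MgCl2, 0.01% Tween-20. Coupling enzyme GAPDH (100 nM final) supplies unstable 1,3-BPG in-well.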
* = called active by the depositor; i = inactive; ? = inconclusive; . = not tested or not shown; [ ] = another dose, or the depositor's remark. Only some compounds are listed: those with a hit (about 0.53% of all), similar ones and a draw of the others. Unless noted, the call rests on the fitted dose curve; in most records, active means well fitted curve in the direction sought with a large enough effect; inconclusive means small, poorly fitted or top-dose-only effect, or another doubt; inactive means no such curve, though single readings can be large; an effect the other way counts as inactive or inconclusive. Unless noted, on the % scale 0 is the no-effect control and ±100 the full control effect.

SMILES | USP1 inh | PI4K2A block | GLS inhibitor | Tb PGK inh
Cc1nn(C)c(C)c1C1C(C#N)=C(N)Oc2n[nH]c(C)c21 (stereo unspecified) | -6% | -1 | 19% | -10%
COc1cc(/C=C2\Oc3cc(O)ccc3C2=O)ccc1O | 28µM* | 0 | 19% | -5%
CSC1=NSC2=NC(=O)/C(=C/c3coc4ccccc4c3=O)C(=N)N12 | 25µM* | -9 | 18% | -13%
CN1C(CSCC(F)(F)F)Nc2cc(Cl)c(S(N)(=O)=O)cc2S1(=O)=O (stereo unspecified) | . | 0 | -4% | .
Oc1ccc(/C=N/N2CCCCC2)c(O)c1 | -4% | 1 | 6.3µM* | 5%
CC1=CC2=NC(=O)/C(=C\c3cc(C)n(-c4cccc(Cl)c4)c3C)C(=N)N2O1 | -2% | 6 | 3% | 0%
c1coc(-c2nnc(-c3ccco3)nn2)c1 | 25µM* | ? | 7.9µM* | ?
COc1ccccc1N(C(C)=O)C1=C(Cl)C(=O)c2ccccc2C1=O | 18µM* | -13 | ? | -11%
CC(=C/C(=O)O)/C=C/c1ccc(Cl)o1 | -3% | -5 | 18µM* | ?
Cc1cc2nc(-c3ccc[nH]c3=O)[nH]c2cc1C | -10% | -66* | -5% | i
O=C(CCCCCn1c(=O)[nH]c2ccccc2c1=O)NCc1ccc(Cl)cc1 | 0% | -2 | ? | -5%
O=C(Cn1nnc(-c2ccc(Cl)cc2)n1)NC1CCS(=O)(=O)C1 (stereo unspecified) | -30% | -2 | 0% | -10%
CC1(C)CCCN(C(=O)c2coc(=O)c(Br)c2)C1 | -12% | -7 | 10µM* | 6.3µM*
CC(=O)N(CC(=O)N(C)C)c1ccccc1 | . | -1 | . | .
O=C(O)c1ccc(N2C(=O)c3[nH]nc(-c4ccccc4)c3C2c2ccccc2)cc1 (stereo unspecified) | -12% | 0 | ? | i
Cc1[nH][nH]c(=O)c1C(c1ccc(O)c(Br)c1)c1c(C)[nH][nH]c1=O | -8% | -7 | 13µM* | 2%
Cn1cccc1/C=C1\Cc2ccccc2C1=O | -24% | -19 | -11% | -13%
CN(C)c1ccc(NC2=C([N+](=O)[O-])CS(=O)(=O)C2)cc1 | -8% | -63* | 30% | .
Cc1cc(C(=O)NNC(=O)/C=C/c2ccco2)c(C)o1 | -3% | -11 | 10µM* | ?
Nc1cc(C(=O)O)c(N)c2c1C(=O)c1ccccc1C2=O | ? | -55* | ? | ?
O=C(O)c1ccc(NC2=C(N3CCOCC3)C(=O)c3ccccc3C2=O)cc1 | 28µM* | -23 | 22% | -5%
Cc1nc(C2COc3ccccc3O2)sc1C(=O)O (stereo unspecified) | -6% | -63* | -3% | -23%
CCC(=O)C(Cc1ccccc1)(Cc1ccccc1)CC(C)N(C)C (stereo unspecified) | . | . | 3%[72.5 µM] | .
COc1ccc(C2c3c(oc4ccccc4c3=O)C(=O)N2CCN2CCOCC2)cc1OC (stereo unspecified) | -15% | 0 | -1% | -11%
Cc1nn(-c2ccccc2)c2nc(C3CC3)cc(C(=O)Nc3cccc(F)c3)c12 | -17% | -2 | -6% | 6%
SMILES | USP1 inh | PI4K2A block | GLS inhibitor | Tb PGK inh
N#Cc1cc(C(=O)c2ccccc2O)cn(-c2nccs2)c1=O | 28µM* | -11 | 20% | -12%
CC(C)(C)C1=CC(=O)C(=O)C(C(C)(C)C)=C1 | -19% | 0 | 5.6µM* | .
CCc1nc(Nc2ccccc2O)c2oc3ccccc3c2n1 | -15% | 3 | -2% | -2%
CCOC(=O)c1ccc(NCn2c(=O)oc3ccccc32)cc1 | 25µM* | 0 | 0% | -3%
Cc1ccc(NC(=O)CSc2ccccc2)cc1S(=O)(=O)N1CCCCC1 | -14% | 0 | 1% | -7%
CCC(C)(C)C(=O)N1CCc2cc(S(=O)(=O)N(C)Cc3ccco3)ccc21 | . | -7 | . | .
Cc1[nH]cnc1CN1CCc2c(c3ccccc3n2C)C1=O | 35µM* | -14 | -6% | 6%
COC(=O)c1cc(-c2cc(Cl)ccc2OC)c(=O)n2c1CCC2 | . | 1 | . | .
CCCC(=O)NC1=C(Cl)C(=O)c2ccccc2C1=O | 18µM* | -12 | ? | -16%
Cn1nnnc1SCC1=C(C(=O)O)N2C(=O)[C@@H](NC(=O)[C@H](OC=O)c3ccccc3)[C@H]2SC1 | . | . | 22µM* | .
O=C(Nc1ccc(Cl)cc1)Nc1ccc(Cl)c(C(F)(F)F)c1 | . | 2 | 3% | .
COC(=O)c1ccc(NC(=O)C(=O)c2cccn2C)cc1 | -11% | -82* | -1% | -6%
CCCCc1cc(=O)oc2cc(OCC(=O)NC(Cc3c[nH]c4ccc(O)cc34)C(=O)O)ccc12 (stereo unspecified) | 19% | -68* | 15% | 6%
CSc1ccccc1C(=O)Nc1ccccc1C(=O)NC(C)C | 2% | 4 | 32µM* | 7%
CC(C)(C)c1nnc(NS(=O)(=O)c2ccccc2)s1 | . | -1 | 3% | .
CC[C@]1(O)C[C@H]2CN(CCC3=c4ccccc4=N[C]3[C@@](C(=O)OC)(c3cc4c(cc3OC)N(C)[C@H]3[C@@](O)(C(N)=O)[C@H](O)[C@]5(CC)C=CCN6CC[C@]43[C@@H]65)C2)C1 | . | . | 15% | .
CSCC[C@H](NC(=O)[C@@H](Cc1ccc(O[S+](=O)([O-])O)cc1)NC(=O)[C@H](N)CC(=O)O)C(=O)NCC(=O)N[C@@H](Cc1c[nH]c2ccccc12)C(=O)N[C@H](CCSC)C(=O)N[C@H](CC(=O)O)C(=O)N[C@@H](Cc1ccccc1)C(N)=O | . | . | -14% | .
Cc1cccc(OC(=O)CN2C(=O)C3C4CCC(C4)C3C2=O)c1C (stereo unspecified) | -13% | -85* | 1% | -7%
COc1ccc(CNC(=O)CCNS(=O)(=O)c2ccc3[nH]c(=O)oc3c2)cc1 | . | 7 | . | .
O=S(=O)(c1ccc2nc(-c3ccco3)c(-c3ccco3)nc2c1)N1CCOCC1 | -17% | -55* | -2% | -1%
COc1cccc(/C=C(/C#N)c2nc3ccccc3[nH]2)c1OC(C)C(=O)O (stereo unspecified) | -16% | -6 | 13µM* | .
C=CC(C)=C[C@@]1(C)SC(=O)C(C)=C1O | . | 0 | . | .
CC(c1ccc(F)cc1)n1c(-c2ccc3ccccc3n2)n[nH]c1=S (stereo unspecified) | ? | 1 | 13µM* | -3%
CN(C)[C@@H](CCOc1cccc2ccccc12)c1ccccc1 | . | -2 | . | .
CCOc1cc(/C=C2\CN(CC)C/C(=C\c3ccc(O)c(OCC)c3)C2=O)ccc1O | -16% | -19 | 13µM* | 12%
O=C1C(=Cc2ccccc2Cl)CCc2ccccc21 | . | -78* | 1% | .
CCNC1=C(Cl)C(=O)c2ccccc2C1=O | ? | -13 | -7% | 1%
